Measurements reported in PubChem BioAssay AID1502 (Sanford-Burnham Center for Chemical Genomics, 2009).
The list shows a part of the results. A number with no mark means an inactive call. Active and inactive are the calls of the source. Rule as the data show it: active = inhibition above about 40%; inactive = the rest.

Target: Runt-related transcription factor 1 (Homo sapiens) + Core-binding factor subunit beta (Homo sapiens) (UniProt Q01196+Q13951)
Assay: inhibitors of RUNX1 Runt–CBFb binding, biochemical, TR-FRET (AID 1502)
Details: TR-FRET RUNX1 Runt domain-CBFb binding; at 20 µM; hits give high values

Runt-related transcription factor 1 (Homo sapiens) + Core-binding factor subunit beta (Homo sapiens), sequence (Q01196 whole entry, looked up): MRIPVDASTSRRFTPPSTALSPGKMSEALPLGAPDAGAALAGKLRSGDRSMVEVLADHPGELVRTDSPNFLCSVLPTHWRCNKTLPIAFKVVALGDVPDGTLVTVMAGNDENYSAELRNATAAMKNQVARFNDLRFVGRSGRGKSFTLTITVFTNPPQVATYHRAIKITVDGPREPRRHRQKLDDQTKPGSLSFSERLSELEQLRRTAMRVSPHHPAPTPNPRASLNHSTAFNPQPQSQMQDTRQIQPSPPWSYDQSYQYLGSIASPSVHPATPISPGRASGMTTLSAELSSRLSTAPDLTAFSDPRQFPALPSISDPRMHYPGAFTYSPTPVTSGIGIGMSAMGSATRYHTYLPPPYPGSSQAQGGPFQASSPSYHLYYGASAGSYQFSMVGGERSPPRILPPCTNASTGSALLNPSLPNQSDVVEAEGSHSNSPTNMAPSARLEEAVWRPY
Runt-related transcription factor 1 (Homo sapiens) + Core-binding factor subunit beta (Homo sapiens), sequence (Q13951 whole entry, looked up): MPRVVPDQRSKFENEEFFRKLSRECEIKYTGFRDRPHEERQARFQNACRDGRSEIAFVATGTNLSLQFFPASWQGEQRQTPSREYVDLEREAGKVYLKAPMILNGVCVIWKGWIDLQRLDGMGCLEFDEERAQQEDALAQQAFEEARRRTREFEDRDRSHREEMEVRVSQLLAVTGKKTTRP

**Q.** How did the inhibition turn out when `CCCN1C2=C(C(=O)CCC2)C(c2ccc(O)c(Br)c2)C2=C1CCCC2=O` was run?
**A.** 29.9%

**Q.** Which inhibition does the source give for `Cc1ccc(-c2cn3cc([N+](=O)[O-])ccc3n2)cc1` here?
**A.** -11.5%

**Q.** For `Cc1cc(F)ccc1S(=O)(=O)Nc1ncnc2scc(-c3ccc(F)cc3)c12`, which inhibition is on record?
**A.** -13.5%

**Q.** Which inhibition does the source give for `COc1cccc2sc(Nc3nc(C)c(C(C)=O)s3)nc12` here?
**A.** 0.6%

**Q.** Which inhibition does the source give for `CCN1/C(=C/C(=S)Nc2ccccc2)Sc2ccccc21` here?
**A.** -2.1%

**Q.** Which inhibition does the source give for `CCOC(=O)c1cc2c(=O)n3ccccc3nc2n(CC(C)C)c1=NC(=O)c1c(-c2c(F)cccc2Cl)noc1C` here?
**A.** -8.1%

**Q.** With `O=C1c2ccccc2C(Nc2ccc3c(c2)OCCO3)N1Cc1ccco1` (configuration not stated) as the molecule, how does the inhibition read?
**A.** 2%

**Q.** For `CC(=O)Oc1ccc2c(C)c(CC(C)O)c(=O)oc2c1` (configuration not stated), which inhibition is on record?
**A.** 14%

**Q.** `CCC(=O)Nc1c(S(=O)(=O)c2ccccc2)c2nc3ccccc3nc2n1Cc1ccccc1` was tested. Which inhibition did it give?
**A.** 62.4% (active)

**Q.** With `COc1c(O)ccc2c1CN1CCc3cc4c(cc3C1C2)OCO4` (configuration not stated) as the molecule, how does the inhibition read?
**A.** 20.3%

**Q.** With `N#CC1=C(N)Oc2cc(O)ccc2C1C1CCCCC1` (configuration not stated) as the molecule, how does the inhibition read?
**A.** -0.9%

**Q.** How did the inhibition turn out when `CCN1C(=O)/C(=C2/Sc3ccccc3N2CCCS(=O)(=O)O)SC1=S` was run?
**A.** 10.7%

**Q.** With `CCCS(=O)(=O)N1CCCC(C(=O)NCc2ccco2)C1` (configuration not stated) as the molecule, how does the inhibition read?
**A.** 2.1%

**Q.** Which inhibition does the source give for `CCOc1cccc(/C=N/N2C(=O)CSC2=S)c1O` here?
**A.** 77.6% (active)

**Q.** For `O=c1cc(CN2CCN(S(=O)(=O)/C=C/c3ccccc3)CC2)c2ccc(O)cc2o1`, which inhibition is on record?
**A.** 34.5%

**Q.** Which inhibition does the source give for `CC(C)Cn1c(CCC(=O)O)ccc1-c1cccs1` here?
**A.** 17%

**Q.** With `CC(C)(C)OC(=O)c1c(N)n(CCCN2CCCC2=O)c2nc3ccccc3nc12` as the molecule, how does the inhibition read?
**A.** 34.4%

**Q.** `CC(C)Oc1ccc(/C=C(\NC(=O)/C=C/c2ccco2)C(=O)NCCc2nc3ccccc3[nH]2)cc1` was tested. Which inhibition did it give?
**A.** -3.3%

**Q.** Which inhibition does the source give for `Cc1cc(C)c2c3c(sc2n1)C(c1ccccc1)C(C#N)=C(N)O3` (configuration not stated) here?
**A.** 1.6%

**Q.** `Brc1ccc(CSc2ccc(-c3ccco3)nn2)cc1` was tested. Which inhibition did it give?
**A.** 73.7% (active)

**Q.** With `COCC(C)OC(=O)c1c(N)n(CCCN2CCOCC2)c2nc3ccccc3nc12` (configuration not stated) as the molecule, how does the inhibition read?
**A.** 53.2% (active)

**Q.** How did the inhibition turn out when `OCCN1CCN(C(=S)c2ccc(-c3ccccc3)cc2)CC1` was run?
**A.** 15.5%

**Q.** For `N#Cc1c(N)n(CCOC(=O)c2ccc(Cl)cc2)c2nc3ccccc3nc12`, which inhibition is on record?
**A.** 4%

**Q.** With `COC(=O)Cn1c2ccc(C)cc2c2nc(C)sc21` as the molecule, how does the inhibition read?
**A.** 24.5%

**Q.** How did the inhibition turn out when `O=c1[nH]c2ccccc2n2c(-c3ccccc3)nnc12` was run?
**A.** 66.7% (active)

**Q.** Which inhibition does the source give for `Cc1cccc(-n2c(N)c(C(=O)N3CCN(C)CC3)sc2=S)c1` here?
**A.** 18.2%

**Q.** With `COc1ccc(C2C(C#N)=C(N)Oc3cc(N)ccc32)cc1OC` (configuration not stated) as the molecule, how does the inhibition read?
**A.** -6.8%
